Screening results (PubChem BioAssay)
Lassa entry inh: Lassa virus entry inhibition; Potency, µM (series often up to 37.9 µM), for inactives: at the highest dose activity change, negative = inhibition, hits mostly inhibitors; Lassa virus pseudotype entry inhibition, cell reporter; actives 1.2% (n = 300,000); calls by dose curve; tested in HEK293 cells; note: potency is the fitted concentration of half-maximal effect; % is set by controls: 0 for no effect and ±100 for the full control effect; nearly all actives have a fitted effect of over 50% in size
Shiga inhibitor: inhibitors of Shiga toxin in Vero cells. Vero cells, Shiga toxin protein synthesis inhibition reporter. inhibition, % at 38.7 µM. actives 9.2% (n = 290,000). AID 2315; in the data active = inhibition mostly above about 28%, no sharp cut-off; inactive = mostly below about 43%; note: 0% is about no effect
Cycloheximide cs: affects cycloheximide protein synthesis inhibition readout, counter-screen. AID 2314. max response, %. actives 12% (n = 300,000). cell reporter, cycloheximide protein synthesis inhibition counterscreen; in the data active = max response mostly above about 13%, no sharp cut-off; inactive = mostly below about 14%; note: read at 38.3 µM for the half of the compounds with a filed dose; 0% is about no effect
HCV inh: blocks hepatitis C virus; Huh7.5.1 HCVcc-Cre infection, luciferase reporter, 44 h; Potency, µM (doses to about 41.8 µM), for inactives: at the highest dose activity change, negative = inhibition, usual class: inhibitors; actives 3.4% (n = 340,000); AID 651820; active = well fitted inhibition curve with a large enough effect; inconclusive = small, poorly fitted or top-dose-only effect, or another doubt; inactive = no such curve, though single readings can be large or run the other way; note: potency is the fitted concentration of half-maximal effect; % is set by controls: 0 for no effect and ±100 for the full control effect
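Compounds are dispensed onto cells plated 4 h earlier at 1,000 per well, with HCVcc-Cre virus (about 0.5 moi) added next. Following 44 h of culture, luminescent signal is measured for 15 sec after 15 min with substrate at room temperature.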
MARV entry inh: Marburg virus entry inhibition | Marburg virus pseudotyped entry inhibition, cell reporter | Potency, µM (titrated, usually from 37.8 µM), without a hit: top-dose activity change, negative = inhibition, actives largely listed as inhibitors | actives 1.8% (n = 300,000) | AID 540276; calls by dose curve; tested in HEK293 cells; note: potency is the fitted concentration of half-maximal effect; % is set by controls: 0 for no effect and ±100 for the full control effect
FMDV inh: blocks foot and mouth disease virus. FMDV antiviral cell-based qHTS. Potency, µM (series often up to 57.9 µM), without a hit: at the top dose activity change, negative = inhibition, usual class: inhibitors. actives 1.2% (n = 410,000); calls by dose curve; tested in HEK293T cells; note: read-out not given here; potency is the fitted concentration of half-maximal effect; % is set by controls: 0 for no effect and ±100 for the full control effect; nearly all actives have a fitted effect of over 45% in size
Numbers without * were called inactive; [ ] = dose if it differs, or a comment. Shown are actives, neighbours in structure and some others; about 13% of the full set was active somewhere.

What do the screens show for `CC(C)NC(=O)c1cnc2sc(N3CCCCCC3)nn2c1=O`?
Lassa entry inh: 1%[46.1 µM]; FMDV inh: -7%

What do the screens show for `C[C@H](CO)N1C[C@H](C)[C@@H](CN(C)Cc2ccncc2)Oc2c(NS(=O)(=O)c3ccccc3)cccc2C1=O`?
HCV inh: 12%; FMDV inh: 46%

How did O=C(N/N=C/c1cc(Cl)ccc1O)c1ccc(Br)cc1 do in these assays?
Lassa entry inh: 10µM*; Shiga inhibitor: -2; Cycloheximide cs: 13; HCV inh: 3.2µM*; MARV entry inh: inconclusive; FMDV inh: 6%

What do the screens show for `Cc1ccccc1OC1CCN(C(=O)C2CCC(=O)N(C3CCCC3)C2)CC1` (stereo not given)?
Shiga inhibitor: 4; Cycloheximide cs: -1; HCV inh: inconclusive; FMDV inh: inconclusive

How did OCCC1CN(Cc2cccc(F)c2F)CCN1CCc1ccccc1 (stereo not given) do in these assays?
Cycloheximide cs: -4; HCV inh: -9%; FMDV inh: -4%

How did O=C(NCc1cccnc1)c1ccc(COc2ccc(Cl)cc2)cc1 do in these assays?
Shiga inhibitor: 77; Cycloheximide cs: 8; HCV inh: inconclusive; FMDV inh: -7%

What do the screens show for `O=C(Nc1ccc2nc(-c3ccc(Br)o3)[nH]c2c1)c1ccco1`?
Lassa entry inh: inconclusive; Shiga inhibitor: 74*; Cycloheximide cs: 24*; HCV inh: -20%; MARV entry inh: inconclusive; FMDV inh: -15%

How did CCc1ccc(-n2cc(-c3ccc([N+](=O)[O-])cc3)[nH]c2=S)cc1 do in these assays?
Lassa entry inh: -14%; Shiga inhibitor: 8; Cycloheximide cs: 13; HCV inh: 5%; MARV entry inh: 11%; FMDV inh: 2%

Results for Nn1c(SCc2ccccc2)nnc1-c1ccccn1 ?
Lassa entry inh: 5%; Shiga inhibitor: 38*; Cycloheximide cs: 30*; HCV inh: 2%; MARV entry inh: 5%; FMDV inh: 3%

Results for COc1ccc(C(CNC(=O)COc2ccccc2C)N2CCCCC2)cc1 (stereo not given) ?
HCV inh: 9%; FMDV inh: -18%

Results for CCOC(=O)c1c(-c2ccccc2)csc1NC(=S)N(CC)CC ?
Lassa entry inh: -8%; Shiga inhibitor: -1; Cycloheximide cs: -1; HCV inh: inconclusive; MARV entry inh: inconclusive; FMDV inh: inconclusive

Results for CCCCn1c(SCC(=O)Nc2nnc(CC)s2)nc2ccccc2c1=O ?
Lassa entry inh: -6%; Shiga inhibitor: -13; Cycloheximide cs: -2; HCV inh: -1%; MARV entry inh: 6%; FMDV inh: -5%

Results for Cc1cc(C)n(-c2nc(-c3cccc(Cl)c3)cs2)n1 ?
Lassa entry inh: 14%; Shiga inhibitor: 35; Cycloheximide cs: 23*; HCV inh: inconclusive; MARV entry inh: inconclusive; FMDV inh: 22%

Results for CCN1C(=O)C(=C/C=C/c2ccco2)C(=O)N(CC)C1=S ?
Lassa entry inh: 11%[46.1 µM]; Shiga inhibitor: -5; Cycloheximide cs: 2; HCV inh: -1%; MARV entry inh: 13%[46.1 µM]; FMDV inh: inconclusive

What do the screens show for `COc1ccc(/C=N/NC(=O)c2nn(C)cc2Br)cc1CSCc1ccco1`?
Lassa entry inh: -21%; Shiga inhibitor: 38*; Cycloheximide cs: 31*; HCV inh: -12%; MARV entry inh: 15%; FMDV inh: -15%

What do the screens show for `O=C(NC1=C(Nc2ccc(F)cc2)C(=O)c2ccccc2C1=O)c1ccc(Cl)cc1`?
Lassa entry inh: inconclusive; Shiga inhibitor: active; Cycloheximide cs: 16*; HCV inh: 2%; MARV entry inh: 14%; FMDV inh: inconclusive

How did C/C(=N\OCc1nc2ccccc2c(=O)n1/N=C/c1cc(C)cc([N+](=O)[O-])c1O)c1ccccc1 do in these assays?
Shiga inhibitor: 27; Cycloheximide cs: 21*; HCV inh: 9%; FMDV inh: -20%

Results for Cc1c(C(=O)COC(C)(C)C)[nH]c2ccccc12 ?
Lassa entry inh: 25%; Shiga inhibitor: 25; Cycloheximide cs: 20*; HCV inh: -7%; MARV entry inh: 0%; FMDV inh: 0%

How did CCCCCCc1c(C)c2ccc(OCC(=O)N3CCC[C@H]3C(=O)O)c(C)c2oc1=O do in these assays?
Shiga inhibitor: 0; Cycloheximide cs: -3; HCV inh: 2%; FMDV inh: -18%

How did COc1ccccc1NC(=O)NNC(=O)COc1ccc2ccccc2c1 do in these assays?
Shiga inhibitor: -38; Cycloheximide cs: 24*; HCV inh: -1%; FMDV inh: inconclusive

How did CCn1cc(/C=C(\NC(=O)c2ccccc2)C(=O)N2CCOCC2)c2ccccc21 do in these assays?
Shiga inhibitor: -5; Cycloheximide cs: -2; HCV inh: 7%; FMDV inh: 6%

Results for O=C(Nc1ccc(NC(=S)NC(=O)c2cccs2)cc1)c1ccco1 ?
Lassa entry inh: -8%[46.1 µM]; Shiga inhibitor: 18; Cycloheximide cs: -2; HCV inh: -23%; MARV entry inh: inconclusive; FMDV inh: -12%

What do the screens show for `CC(C)CC1c2[nH]c3ccccc3c2CCN1CCCn1cccn1` (stereo not given)?
Lassa entry inh: 11µM*; Shiga inhibitor: -7; Cycloheximide cs: -2; HCV inh: -7%; MARV entry inh: 4.5µM*; FMDV inh: -20%

How did COc1ccc(C(C#N)c2ccc(Cl)nn2)cc1 (stereo not given) do in these assays?
Lassa entry inh: 0%; Shiga inhibitor: 8; Cycloheximide cs: -3; HCV inh: 10%; MARV entry inh: 12%[46.1 µM]; FMDV inh: 9%

How did CC(N)c1csc(NC(=O)c2cc(C(C)(C)C)nn2Cc2ccccc2)n1 (stereo not given) do in these assays?
FMDV inh: -22%

How did CC(=O)NC(c1ccco1)c1ccc2cccnc2c1O (stereo not given) do in these assays?
Lassa entry inh: inconclusive; Shiga inhibitor: 7; Cycloheximide cs: -5; HCV inh: 7.9µM*; MARV entry inh: inconclusive; FMDV inh: 2%

Results for COC(=O)c1ccc(NC(=O)c2ccccc2CC[N+](=O)[O-])cc1 ?
Lassa entry inh: -4%; Shiga inhibitor: 61; Cycloheximide cs: 12; HCV inh: -9%; MARV entry inh: 3%[46.1 µM]; FMDV inh: 24%

How did CC(C)(C)c1ccc(C(=O)Nc2ccc(S(N)(=O)=O)cc2)cc1 do in these assays?
Lassa entry inh: inconclusive; Shiga inhibitor: 14; Cycloheximide cs: 7; HCV inh: 22µM*; MARV entry inh: 2%[46.1 µM]; FMDV inh: -22%

How did O=C(Cn1c(=O)n(Cc2nc(-c3ccccc3)no2)c(=O)c2ccccc21)Nc1cccc(C(F)(F)F)c1 do in these assays?
Lassa entry inh: 9%[46.1 µM]; FMDV inh: 20µM*
